Source: PubChem BioAssay AID777 (Sanford-Burnham Center for Chemical Genomics, 2007)
Among all 96,000 compounds or so, about 19,000 (20%) were called active. Not all results are given here. Unmarked numbers belong to inactive results.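 Rule for the calls: active = blocking of liver enzyme CYP2C9 beyond about 50% at 5 µM (limit read from the data); inactive = the rest.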

target: Cytochrome P450 2C9 (Homo sapiens) (UniProt P11712); assay: blockers of cytochrome P450 2C9 activity – biochemical, luminescence, ADME assay, primary screen (AID 777); conditions: CYP2C9 Supersomes, luciferin-H conversion, at 5 µM, active compounds read high
Sequence (P11712 whole entry, looked up): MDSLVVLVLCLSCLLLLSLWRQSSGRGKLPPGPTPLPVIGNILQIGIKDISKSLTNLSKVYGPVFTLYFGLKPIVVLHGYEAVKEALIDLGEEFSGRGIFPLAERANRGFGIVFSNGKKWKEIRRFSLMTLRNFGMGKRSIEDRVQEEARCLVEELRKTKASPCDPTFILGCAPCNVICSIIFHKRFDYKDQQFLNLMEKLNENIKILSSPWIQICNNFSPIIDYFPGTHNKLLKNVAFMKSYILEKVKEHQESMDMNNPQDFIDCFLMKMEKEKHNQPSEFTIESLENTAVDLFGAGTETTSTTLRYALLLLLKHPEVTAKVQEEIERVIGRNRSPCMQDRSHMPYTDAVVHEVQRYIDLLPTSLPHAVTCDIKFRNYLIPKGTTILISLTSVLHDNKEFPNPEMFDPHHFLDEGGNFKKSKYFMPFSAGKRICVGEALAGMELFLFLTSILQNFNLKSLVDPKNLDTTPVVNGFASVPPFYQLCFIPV

Structure (SMILES) | inhibition
CC1(C)Oc2ccc(C(=O)N3CCOCC3)cc2N(CC(=O)Nc2ccccc2)C1=O | 45.6%
CC1=CC(C)(C)Nc2ccc(OC(=O)CN3C(=O)C4CCCCC4C3=O)cc21 (stereo not given) | 10.9%
CCCC(=O)C1CCN(Cc2ccccc2)CC1 | -8.7%
Cc1cc(C)n(-c2nc(SCC(=O)N3CCCC3)c3c4c(sc3n2)CCCC4)n1 | 78.8% (active)
C(=N/N1CCN(c2ccccc2)CC1)/c1cccs1 | 40.3%
COc1ccc(Cl)cc1C(=O)NCC#N | -80.7%
CCCOc1ccccc1C1CC(=O)Nc2cc3c(cc21)OCO3 (stereo not given) | 94.4% (active)
CCC(Sc1nncn1C)C(=O)Nc1nnc(-c2ccc(Cl)cc2)s1 (stereo not given) | 32.9%
Cc1ccc(-n2c(N)c(C(=O)N3CCOCC3)sc2=S)c(C)c1 | 8.6%
CC(C)OC(=O)CN1C(=O)c2ccccc2C1=O | 4.9%
NC(=NC(=O)c1ccccc1)C1=C(O)CCC1=O | 0%
CC1CCN(C(=O)Cn2cc(C(=O)c3ccco3)c3ccccc32)CC1 | 28.3%
CCCOc1ccccc1C(=O)NCCCC(=O)O | -8.2%
CCCC(=O)N1CCc2[nH]c3ccccc3c2C1 | 8.3%
CCOC(=O)CN(C)Cc1c[nH]c2ccccc12 | 1.3%
COc1ccc(Cc2nnnn2CC(=O)O)cc1 | -11.9%
COc1ccc(-c2nnco2)cc1OC | -14.9%
O=C(Nc1ccc(Br)c2cccnc12)c1ccc(Cn2cc([N+](=O)[O-])cn2)o1 | -72.9%
Cc1ccc(-c2nnc(-c3ccc(NC(=O)c4cccs4)cc3)o2)cc1 | 56.4% (active)
O=C1N(Cc2ccc3c(c2)OCO3)c2ccccc2C1(O)c1c[nH]c2ccccc12 (stereo not given) | 79.7% (active)
N#Cc1ccccc1-n1c(N)c(C(=O)N2CCCC2)sc1=S | 69.3% (active)
Cc1noc(C)c1S(=O)(=O)N(CC(=O)Nc1ccc2c(c1)OCCO2)c1ccc(C(C)C)cc1 | 72.5% (active)
O=C(Nc1ccccc1N1CCN(c2ccccc2)CC1)c1cccc(F)c1 | 81.1% (active)
c1ccc(CCN2CN=C(Nc3nc4ccccc4o3)NC2)cc1 | 6.5%
C=CCn1c(C)cc(C(=O)CN2C(=O)c3ccccc3C2=O)c1C | -61.6%

Structure (SMILES) | inhibition
O=C(N/N=C/c1ccc(O)cc1)/C(=C/c1ccc([N+](=O)[O-])cc1)NC(=O)c1ccccc1 | -2.6%
CCN1CC=C2C(C#N)=C(N)C(C#N)(C#N)[C@H](c3ccoc3)[C@H]2C1 | -2.3%
O=C1c2ccccc2C2=Nc3ccccc3SC(c3ccccc3F)C12 (stereo not given) | 8.8%
CCCCNC(=O)c1ccccc1NC(=O)c1ccccc1N(C)S(C)(=O)=O | -0.4%
Cc1onc(-c2ccccc2Cl)c1C(=O)OCC(=O)c1ccccc1 | 65.8% (active)
Cc1nc2nc(C)c(CCC(=O)N3CCN(c4ccccc4)CC3)c(C)n2n1 | 0.9%
C=CCn1c(N)c(C(=O)OCC(C)C)c2nc3ccccc3nc21 | 28.3%
O=C(NCc1cccnc1)c1cn(-c2ccccc2)nc1-c1cccs1 | 95.7% (active)
COc1ccc(Nc2cc(=O)oc3ccccc23)cc1 | -27.6%
O=C(c1ccc(Cl)cc1)c1cnc(Nc2ccccc2)s1 | 21.7%
Cn1c(NN)nc2sc3c(c2c1=O)CCC3 | 68.1% (active)
CC(=O)c1c(N2CCOCC2)nc(=S)n(-c2cc(C)ccc2C)c1C | -8.6%
COCn1c(COc2ccccc2)nc2ccccc21 | 43.7%
O=c1[nH]c(CCl)nc2cc(-c3ccc(Cl)cc3)sc12 | 17.9%
CC(C)c1ccc(-c2nn[nH]n2)cc1 | 9.2%
O=C(NC1CCCCC1)c1ccc2c(=O)n(CC3CCCO3)c(=O)[nH]c2c1 (stereo not given) | -2.1%
Cc1ccc(Cn2ccc(NC(=O)C3C4CCC(C4)C3C(=O)O)n2)cc1 (stereo not given) | 13%
c1ccc(Nc2nc(-c3ccncc3)cs2)nc1 | 92.9% (active)
CCc1c(C)c2c(C)[nH]nc2oc1=O | -66%
CN(C)CCCNc1c2c(c(C#N)c3nc4ccccc4n13)CCC2 | 7.3%
CC(=O)CSc1nnc(CSc2ncccn2)n1C1CCCCC1 | -10.7%
CC(=O)N1CCN(c2ccc(NCc3ccc(C(C)C)cc3)cc2)CC1 | 37%
Cc1nnc(NC(=O)CSc2nccn2-c2cccc(C)c2C)s1 | 39.9%
Cc1ccc(OCC(=O)Nc2ccc(-c3nnc(-c4ccco4)o3)cc2)cc1 | 66.3% (active)
Cc1ccc(C(=O)Nc2ccc3c(c2)OCO3)cc1S(=O)(=O)N1CCCCC1 | 93.3% (active)

Structure (SMILES) | inhibition
COc1ccc(C(=O)NN(C)c2nc(-c3ccccc3)cc(C)c2S(C)(=O)=O)cc1 | 13.3%
O=C(C1CCCO1)N(Cc1ccccc1)c1ccccc1 (stereo not given) | -4%
Cc1cccc(C)c1NC(=O)CCCSc1nnc(-c2ccco2)n1-c1ccccc1 | 25.6%
Cc1ccsc1/C=C1\SC(N2CCOCC2)=NC1=O | -18%
CC(=O)Nc1ccc(S(=O)(=O)N2CCN(CCCOc3cc(C)ccc3C)CC2)cc1 | 83.6% (active)
O=C1c2ccccc2C(O)N1Cc1ccccc1 (stereo not given) | -2.8%
COc1ccc(-c2cc(C(=O)NCc3ccco3)no2)cc1OC | -47%
CCC1(C)Cc2c(sc3nc(SC)nc(N)c23)CO1 (stereo not given) | 30.3%
CCCC(=O)N(CCc1ccccc1)Cc1nc2ccccc2c(=O)[nH]1 | 38.3%
c1ccc2[nH]c(-c3nc4ccccc4[nH]3)nc2c1 | 16.1%
S=C1NC(c2ccccc2)=NCN1c1ccc(Br)cc1 | 19.4%
Cc1ccc(C(=O)N2CCCCCC2)cc1Br | -23.3%
CCOC(=O)C(CCOc1cccc(CC)c1)C(=O)OCC | 57% (active)
CC1Cc2ccccc2N1C(=O)CSc1nnc(-c2ccc(S(=O)(=O)N3CCCCC3)cc2)o1 (stereo not given) | 31.7%
Cc1ccc(S(=O)(=O)N(C)CC(=O)N2CCc3ccccc32)cc1 | -132%
Cc1cc(C)nc(N(C#N)CC(=O)Nc2ccccc2)n1 | 7.1%
CC(C)C(NC(=O)c1cccc(S(=O)(=O)N2CCOCC2)c1)C(=O)NCCc1ccccn1 (stereo not given) | -17.7%
CCc1ccccc1NC(=O)CSc1nnc([C@@H](NC(=O)OC(C)(C)C)C(C)C)o1 | 20.3%
CCOc1ccc(N=C2SC(C(=O)O)CC(=O)N2C)cc1 (stereo not given) | -4.3%
CCOC(=O)CNC(=O)c1nn(-c2cccc(OC)c2)c(=O)c2ccccc12 | 29.6%
Cc1ccsc1C(C(=O)NC1CCCCC1)N(C(=O)Cc1cccs1)C1CC1 (stereo not given) | 18.5%
CCC(=O)Nc1cccc(NC(=O)c2cccnc2)c1 | 6.5%
CCn1c(SCC(=O)NCC2CCCO2)nc2cc(S(=O)(=O)N3CCCCC3)ccc21 (stereo not given) | 50.2% (active)
CCOCCOC(=O)C1=C(C)N(C)C(=O)NC1c1ccccc1F (stereo not given) | -10.9%
CC1CCCCC1NC(=O)C1CCCN1S(=O)(=O)c1cccc2nsnc12 (stereo not given) | 21.2%

Structure (SMILES) | inhibition
Cc1ccc(C)n1-c1ccncc1 | 40.5%
CC1CCCC(NC(=O)CSc2nccn2C)C1C (stereo not given) | -4.4%
COc1ccc(NC(=O)Cn2c(=O)n(Cc3ccco3)c(=O)c3ccccc32)cc1 | 17.1%
Cc1ccc(NC(=O)c2nc[nH]c2C(=O)N2CCCCC2)c(C(=O)c2ccccc2)c1 | 40.9%
Cc1cccc(-n2nc3c(c2NC(=O)c2ccc(Br)o2)CSC3)c1C | 72.3% (active)
O=C(O)CN(Cc1ccco1)S(=O)(=O)c1ccccc1 | -2.7%
COc1ccc(S(=O)(=O)N(CCCN2CCCC2=O)Cc2cc3c(C)ccc(C)c3[nH]c2=O)cc1 | 85.6% (active)
COc1ccccc1CNC(=O)c1ccc(SC)cc1OC | -50.7%
CCOC(=O)N1CCC(Nc2c(NCCN3CCN(c4cccc(Cl)c4)CC3)c(=O)c2=O)CC1 | 0.8%
CCOC(=O)C1=C(CNC2CCCCC2)NC(=O)NC1c1cc(C)ccc1C (stereo not given) | 84.7% (active)
Cc1cnc(NC(=O)CSc2nnc(C)s2)s1 | 8.4%
O=C(CS(=O)(=O)Cc1ccccc1)Nc1cccnc1 | -3.4%
CCOc1ccccc1N=C1NC(=O)CS1 | -11.8%
COc1ccc(CCNC(=O)CSc2nnc(CNC(=O)c3cccs3)o2)cc1OC | 17.8%
Cc1ccc(C(=O)N2CCCC2)c(F)c1F | 6.3%
O=c1[nH]c(=O)n(Cc2ccco2)c2c1C(C(F)(F)F)(C(F)(F)F)N=C(c1ccco1)N2 | 1.8%
O=S(=O)(NCCNS(=O)(=O)c1ccccc1)c1ccccc1 | 34.1%
Cc1cccc(NC(=O)CSc2nc3c(c(=O)[nH]2)CCCC3)c1C | 35.7%
Cc1cc(C)c(C)c(S(=O)(=O)Nc2ccc(O)cc2)c1C | -16.6%
CN1C(=O)CC(N2CCN(c3ccccn3)CC2)C1=O (stereo not given) | 7.7%
COc1ccc2c(c1OC)C(=O)N(c1ncn[nH]1)C2 | -23.9%
CCCCOC(=O)Cn1c(=O)n(CC(=O)OCCCC)c2cc(C)ccc21 | 60.8% (active)
O=Cc1c(N2CCN(c3cccc(Cl)c3)CC2)nc2ccccn2c1=O | 49.1%
O=C(CN(c1ccccc1)S(=O)(=O)c1ccc(Cl)cc1)Nc1ccccc1C(=O)N1CCCC1 | 92.2% (active)
COc1ccc(NC(=O)c2ccc(OC)cc2)cc1 | -13.7%
